Molecules are shown by their SMILES. Where “and” joins values, the source holds several entries; their conditions need not be identical. Equal values may be shown once. Where a name gives a salt, the structure may show the parent alone. ± gives the standard deviation of the averaged measurements. Hit rate of the full screen: of about 1,000 compounds, about 15 (2%) showed an effect of 50% or more. This excerpt belongs to a sample that is enriched for strong results.

The assay has as its system HFF. As to the kind of experiment: uninfected host cell viability relative to vehicle control; higher = less host cell toxicity. The note with it: 5 µM; 72 h; oxygen 21 %.
`CCCCCCCCCCCC1=C(O)C(=O)C=C(O)C1=O` [Embelin]: the “uninfected host cell viability” value came to 83.69 ± 0.49%.

Turning to `COC(=O)c1sccc1S(=O)(=O)Nc1ccc(Nc2ccccc2)cc1OC`, the “uninfected host cell viability” value worked out at 77.8 ± 0.79%. In the case of `CC1c2ccccc2CN1CC1=NCCN1` (stereo unspecified), the “uninfected host cell viability” value came out at 89 ± 2.3%. Consider `CC#CCOC(=O)C1=CCCN(C)C1` [Arecaidine but-2-ynyl ester tosylate], for which the “uninfected host cell viability” value came to 88 ± 1.3%. Consider `Cc1c(C(=O)N(C)C2CCCCC2)sc2nc3ccc(N)cc3n12`, for which the “uninfected host cell viability” value worked out at 83.6 ± 2.2%. With `Cc1cc2nc3c(=O)[nH]c(=O)nc-3n(C)c2cc1C=O`, the “uninfected host cell viability” value was determined as 94 ± 2%. Regarding `CN1CC(=O)N=C1NC(=O)Nc1cccc(Cl)c1` [Fenobam], the “uninfected host cell viability” value was 80.93 ± 0.68%.

Consider `Cc1oncc1C(=O)Nc1ccc(C(F)(F)F)cc1` [Leflunomide], for which the “uninfected host cell viability” value was 93.41 ± 0.27%.

`Nc1nc(NCC2CCC(CNS(=O)(=O)c3cccc4ccccc34)CC2)nc2ccccc12` (stereo unspecified): the “uninfected host cell viability” value is 58.6 ± 2.7%. Under `Clc1ccccc1CNCC1CCC(CNCc2ccccc2Cl)CC1` (stereo unspecified) stands 83.3 ± 1.1%. Consider `O/N=C/c1ccc(-c2ccc(O)c(F)c2)c(Cl)c1O`, for which the “uninfected host cell viability” value came to 91.86 ± 0.49%. `CCOCC(O)COc1ccc(NC(=O)CC[S+](C)C)cc1` (stereo unspecified) [Suplatast tosylate]: the “uninfected host cell viability” value was 97.7 ± 1.6%. For `CCS(=O)(=O)N1CCC[C@@H]2CN3CCc4cc(OC)ccc4[C@@H]3C[C@@H]21`, the “uninfected host cell viability” value turned out to be 85.4 ± 2.9%.

`O=c1ncccn1[C@@H]1O[C@H](CO)[C@@H](O)[C@H]1O` [Zebularine]: the “uninfected host cell viability” value was found to be 90.802 ± 0.032%.

For the molecule `CCc1cc2c(c(CC)n1)CCC(=O)N2Cc1ccc(-c2ccccc2-c2nn[nH]n2)cc1` [ZD 7155 hydrochloride], the “uninfected host cell viability” value was 94.11 ± 0.49%.

As for `Cn1cc(/C=C2\C(=O)Nc3cccnc32)c2ccccc21`, the “uninfected host cell viability” value is 67.8 ± 1.2%.

As to `CN(CCOc1ccc(-c2ccc3c(c2)OCO3)cc1C(C)(C)C)CC(=O)O`, the “uninfected host cell viability” value stood at 89.62 ± 0.17%. The figure for `CCCCC[C@H](O)/C=C/[C@H]1[C@H](O)CC(=O)[C@@H]1C/C=C\CCCC(=O)O` [Prostaglandin E2] is 95.2 ± 2.4%.

Regarding `CCC(=O)OCN1C(=O)C=CC1=O`, the “uninfected host cell viability” value was determined as 90.82 ± 0.35%. Under `C[C@H](NC(=O)c1sccc1OCc1ccc(Cl)cc1)c1ccccc1` stands 115 ± 1.5%. Under `CN(CCCN1c2ccccc2CCc2ccccc21)CC(=O)c1ccc(Cl)cc1` [Lofepramine] stands 89.6 ± 1.2%; under `CC(C)[C@H]1c2ccc(F)cc2CC[C@@]1(CCN(C)CCCc1nc2ccccc2[nH]1)OC(=O)C1CC1` [NNC 55-0396 dihydrochloride], 15.68 ± 0.031%; under `CCN(CC)CCOc1ccc(Cc2ccccc2)cc1` [DPPE fumarate], 86.65 ± 0.8%.

For `CC[N+](C)(CC)CC(=O)Nc1c(C)cccc1C` [N-Methyllidocaine iodide], the “uninfected host cell viability” value was determined as 87.9 ± 3.1%. Under `CCCCN1CCCC1CNC(=O)c1cc(C#N)c2ccccc2c1OC` (stereo unspecified) [Nafadotride] stands 84.8 ± 2.4%; under `CC[C@@H]1Cn2c(c3nc(-c4ccccc4)nc-3n(C)c2=O)N1`, 89.2 ± 4.1%.

For the molecule `Cc1cc(C)cc(C(=O)N(C)[C@H](Cc2ccc(-c3ccccc3)cc2)C(=O)N[C@@H](Cc2c[nH]c3ccccc23)C(=O)O)c1`, the “uninfected host cell viability” value is 83.95 ± 0.62%.

Regarding `CN(C)C(=O)C(=O)c1cn(C)c2cc(Cl)c(C(=O)N3CCC(Cc4ccc(F)cc4)CC3)cc12`, the “uninfected host cell viability” value turned out to be 88.4 ± 2.3%. On to `CC(=O)N(OCc1ccccc1)[C@H]1c2cc(C#N)ccc2OC(C)(C)[C@H]1O`, for which the “uninfected host cell viability” value stood at 98.6 ± 2.8%.

On to `CC(Cc1ccccc1)(NC(=O)CN)c1ccccc1` (stereo unspecified) [Remacemide hydrochloride], for which the “uninfected host cell viability” value worked out at 85.5 ± 1.2%.

Consider `CCC(=O)NC1Cc2ccccc2C(c2ccccc2)C1` (stereo unspecified), for which the “uninfected host cell viability” value stood at 99.58 ± 0.97%. The figure for `CC1(CN2CCC(n3c(=O)[nH]c4ccccc43)CC2)OCc2ccccc2-n2cccc21` (stereo unspecified) is 94.4 ± 2%; for `COc1cc2ncn(-c3cc(OCc4ccccc4C(F)(F)F)c(C(N)=O)s3)c2cc1OC` it is 83.8 ± 1.1%.

Consider `COc1ccc2[nH]c([S+]([O-])Cc3ncc(C)c(OC)c3C)nc2c1` (stereo unspecified) [Omeprazole], for which the “uninfected host cell viability” value came out at 85.1 ± 2.2%.

Consider `Cc1ccccc1N1CCN(S(=O)(=O)C[C@]23CC[C@H](C[C@@H]2NC(=O)[C@@H](N)CCS(C)(=O)=O)C3(C)C)CC1` [L-368,899 hydrochloride], for which the “uninfected host cell viability” value is 87.07 ± 0.83%. With `CC1Nc2ccc(Cl)cc2S(=O)(=O)N1` (stereo unspecified), the “uninfected host cell viability” value was determined as 95.27 ± 0.86%.

Take `COc1ccc(-n2[nH]c3c4c(ncc3c2=O)CCCCC4)cc1`: the “uninfected host cell viability” value stood at 92.03 ± 0.15%. With `O=C1NC(=O)c2cc(Nc3ccccc3)c(Nc3ccccc3)cc21`, the “uninfected host cell viability” value is 93.23 ± 0.27%. On to `CC1(C)CCC(C)(C)c2cc(C3(c4ccc(C(=O)O)cc4)OCCO3)ccc21`, for which the “uninfected host cell viability” value was 93.1 ± 2.3%. The figure for `NC(N)=Nc1ccc(Cl)cc1` [4-Chlorophenylguanidine hydrochloride] is 87.3 ± 2.5%.

On to `Cc1ccc2c(c1)c1c3n2CCNC3CCC1` (stereo unspecified) [Pirlindole mesylate], for which the “uninfected host cell viability” value stood at 88 ± 6.3%. The figure for `Cc1nn(C)c2nc(NNC(=O)Nc3cc(Cl)nc(Cl)c3)cc(C(C)C)c12` is 89.2 ± 3.1%. On to `Nc1ccc(-c2cccc3c(=O)cc(N4CCOCC4)oc23)cc1`, for which the “uninfected host cell viability” value turned out to be 77 ± 0.83%.

Turning to `Cc1cc(C)c(S(=O)(=O)Nc2cccc(C(F)(F)F)c2)c(C)c1`, the “uninfected host cell viability” value worked out at 82.4 ± 6.6%. For the molecule `CCCCC1CCC(c2nc(-c3ccncc3)no2)CC1` (stereo unspecified), the “uninfected host cell viability” value worked out at 102 ± 3.9%. Under `O=C(c1ccc(F)cc1)C1CCN(CCn2c(=S)[nH]c3ccccc3c2=O)CC1` [Altanserin hydrochloride] stands 83.2 ± 2.8%.

On to `O=c1[nH]nc(Sc2ncc([N+](=O)[O-])s2)n1-c1ccc2c(c1)OCCO2`, for which the “uninfected host cell viability” value was found to be 99.61 ± 0.28%. As to `CNc1cc(OC)c(C(=O)NC2CCN(Cc3ccccc3)C2C)cc1Cl` (stereo unspecified) [Nemonapride], the “uninfected host cell viability” value is 86.9 ± 6.9%. Under `O=C(O)Cc1cccc(OCCCN(Cc2cccc(C(F)(F)F)c2Cl)CC(c2ccccc2)c2ccccc2)c1` [GW 3965 hydrochloride] stands 99.5 ± 3.2%. The figure for `CCc1c2c(nc3ccc(O)cc13)-c1cc3c(c(=O)n1C2)COC(=O)[C@]3(O)CC` is 77.3 ± 8.2%; for `O=C(NCCCCN1CCN(c2cccc(Cl)c2Cl)CC1)c1ccc2c(c1)Cc1ccccc1-2` it is 88.9 ± 4%; for `C[S+]([O-])c1ccc(-c2nc(-c3ccc(F)cc3)c(-c3ccncc3)[nH]2)cc1` (stereo unspecified) it is 89.4% and 88.6%. Under `COc1ccc(NC(=O)c2cc(OCCCN(C)C)nn2Cc2ccccc2)cc1` [CFM 1571 hydrochloride] stands 81.7 ± 2%; under `COC(=O)/C=C/c1cccc(N(Cc2ccc(-c3ccc(N(C)C)cc3)cc2)C(=O)C2CCCCC2)c1` [Fexaramine], 96 ± 2.3%.

In the case of `OC[C@H]1NC[C@@H](O)[C@@H](O)[C@@H]1O` [1-Deoxymannojirimycin hydrochloride], the “uninfected host cell viability” value worked out at 86.61 ± 0.073%.

In the case of `NCCNC(=O)c1ccc(Cl)cn1` [Lazabemide hydrochloride], the “uninfected host cell viability” value was found to be 94.7 ± 1.2%. Under `O=C(O)c1ccc(-c2c[nH]c3ncc(-c4ccccc4)cc23)cc1C1CCCC1` stands 109 ± 2.2%; under `Clc1cccc(Nc2nnc(-c3ccccc3)c3ccccc23)c1`, 85.8 ± 0.91%. Under `O=[N+]([O-])c1cc(Cl)ccc1S(=O)(=O)N1CCN(Cc2ccccc2)CC1` stands 98.8 ± 3.2%.

On to `CCOC(=O)[C@@H](C)Oc1cccc2c(=O)n(CC(=O)Nc3ccc4c(c3)OCCO4)ccc12`, for which the “uninfected host cell viability” value was 84.7 ± 0.99%.

Take `Cc1cc(Cn2cnc3c2CC(C(=O)O)N(C(=O)C(c2ccccc2)c2ccccc2)C3)ccc1N(C)C` (stereo unspecified): the “uninfected host cell viability” value came to 82.1 ± 3.1%.

Consider `NC(C(=O)O)c1ccc(C(=O)O)c(C(=O)O)c1` (stereo unspecified), for which the “uninfected host cell viability” value came out at 83.7 ± 3.5%. For `OC(CN1CCC(Cc2ccc(F)cc2)CC1)c1ccc(Cl)cc1` (stereo unspecified) [Eliprodil], the “uninfected host cell viability” value worked out at 88.9 ± 1.1%. The figure for `NC(=O)N/N=C/c1ccc(Oc2ccc(F)cc2)cc1` is 87.6 ± 3.6%; for `CC(=O)OCCNC(=O)c1cccnc1` [N-[2-(Acetoxy)ethyl]-3-pyridinecarboxamide] it is 82.8 ± 3.4%. As for `NC(=O)c1ccc(-c2nc(-c3ccccn3)c(-c3ccc4c(c3)OCO4)[nH]2)cc1`, the “uninfected host cell viability” value was determined as 92.28 ± 0.26%. As for `O=S(=O)(c1cccc2cnccc12)N1CCCNCC1` [Fasudil hydrochloride], the “uninfected host cell viability” value was 90.57 ± 0.53%. Turning to `N[C@@H](CSS(=O)(=O)O)C(=O)O` [S-Sulfo-L-cysteine sodium salt], the “uninfected host cell viability” value was determined as 99.5 ± 1.1%. Regarding `OC1CCC(Nc2nc(-c3ccccc3)nc3[nH]ccc23)CC1` (stereo unspecified), the “uninfected host cell viability” value worked out at 85.37 ± 0.31%. The figure for `CCOc1cc(CC(=O)N[C@@H](CC(C)C)c2ccccc2N2CCCCC2)ccc1C(=O)O` [Repaglinide] is 93.7 ± 2.1%. The figure for `OC(c1ccccc1)C1CCN(CCc2ccccc2)CC1` (stereo unspecified) is 101 ± 7.3%; for `CCN(CC)CCCC(C)Nc1nc(C)cc(Nc2ccc3nc(C)cc(N)c3c2)n1` (stereo unspecified) it is 80.4 ± 1.2%; for `Nc1ncnc2n[nH]c(Nc3ccc(F)cc3)c12` it is 80.93 ± 0.35%.

For the molecule `CC(C)[C@H](NS(=O)(=O)c1ccc(-c2ccc(Br)cc2)cc1)C(=O)O`, the “uninfected host cell viability” value amounted to 87.2 ± 2.2%. `c1nc(CC2CCNCC2)c[nH]1` [Immepip dihydrobromide]: the “uninfected host cell viability” value turned out to be 81.5 ± 3.3%. With `N[C@H](C(=O)O)c1ccc(O)c(C(=O)O)c1` [(S)-3-Carboxy-4-hydroxyphenylglycine], the “uninfected host cell viability” value is 83.1 ± 0.11%. The figure for `O=c1[nH]ccc2c(S(=O)(=O)N3CCCNCC3)cccc12` [HA 1100 hydrochloride] is 90 ± 3.1%; for `CCCCc1nn(-c2ccccc2C(F)(F)F)c(=O)n1Cc1ccc(-c2ccccc2S(=O)(=O)NC(=O)c2sccc2C)cc1` it is 84.8 ± 3.6%. For the molecule `COc1cc(Br)c(S(=O)(=O)Nc2ccc(Cl)c(O[C@@H]3CCN(C)C3)c2)cc1OC`, the “uninfected host cell viability” value is 96.9 ± 3%. The figure for `O=C1NC(=O)c2cc(Nc3ccc(F)cc3)c(Nc3ccc(F)cc3)cc21` is 86.353 ± 0.013%; for `COc1cc(NC(=O)c2ccccn2)ccc1Cl` it is 95.9 ± 2.8%; for `CC(C1=C(CCN(C)C)Cc2ccccc21)c1ccccn1` (stereo in doubt) [(S)-(+)-Dimethindene maleate] it is 94.3 ± 0.97%. As for `c1ccc(N2CCN(CCCOc3ccc4c(c3)OCO4)CC2)cc1` [BP 554 maleate], the “uninfected host cell viability” value is 90.9 ± 6.9%. Under `Oc1nc(-c2ccc(C(F)(F)F)cc2)nc2c1CSCC2` stands 83.2 ± 2.4%.

Turning to `O=C(O)C=C1CCCc2ccccc2C1O` (stereo unspecified), the “uninfected host cell viability” value came out at 83.32 ± 0.084%.

Consider `CC(O)(C(=O)Nc1ccc(S(=O)(=O)c2ccccc2)cc1)C(F)(F)F` (stereo unspecified), for which the “uninfected host cell viability” value was found to be 99.7 ± 2.5%.

These data come from the supplement of paper PMC4894684.
